PubChem BioAssay AID463173 (ICCB-Longwood Screening Facility, Harvard Medical School, 2010)
About 4,300 (8.3%) of roughly 52,000 compounds were called active. This excerpt belongs to a sample that is enriched for actives. A number with no mark means an inactive call. Rule as the data show it: active = survival mostly below about 52% (no sharp cut-off); inactive = mostly above about 56%.

System: DeltatarO mutant
Assay: S. aureus survival, RN4220 and DeltatarO strains – OD600, teichoic acid synthesis inhibitors, primary screen (AID 463173)
Conditions: S. aureus RN4220 wild type/DeltatarO growth, OD600, 18 h, hits give low values, screened at 18.75 µg/mL (by protocol)

Row | SMILES | survival
1 | CCN1CCN(C(=O)Cn2ncc3c4ccccc4n(Cc4ccccc4F)c3c2=O)CC1 | 95%
2 | CC(=O)N1CCc2cc(C(=O)C[n+]3ccccc3)ccc21 | 91%
3 | Cc1cccc(Nc2nnc(-c3ccc(C)c(S(=O)(=O)NCC4CCCO4)c3)c3ccccc23)c1 (centres undefined) | 82%
4 | COc1ccc(NC(=O)CC2C(=O)N(c3cccc(C)c3)C(=O)N2C2CCCCC2)cc1 (centres undefined) | 69%
5 | CC(C)Oc1ccc(CNC(=O)c2cnc3sc(N4CCCCC4)nn3c2=O)cc1 | 124%
6 | Cc1ccc2nc(-c3ccc(Cl)c(NC(=O)c4ccc(Br)o4)c3)oc2c1 | 48%
7 | COC(=O)C1(C(C)C)NC(c2ccccc2OC)C2C(=O)N(C)C(=O)C21 (centres undefined) | 84%
8 | CCOC(=O)c1ccc(N2C(=O)c3n[nH]c(-c4cccs4)c3C2c2cccc(F)c2)cc1 (centres undefined) | 105%
9 | CCOC(=O)c1c(C)[nH]c(C)c1S(=O)(=O)N1CCC(C(=O)NCc2ccc(C)cc2)CC1 | 72%
10 | CCN(CC)c1nn2c(=O)c(C(=O)NCCc3cccc(C)c3)cnc2s1 | 73%
11 | Cc1ccc(CNc2cc(C)nc3nc(-c4ccc(C)cc4)nn23)cc1 | 69%
12 | COc1ccc(CNC(=O)Cc2coc3ccc(C)cc23)cc1 | 108%
13 | Cc1ccc2oc(=O)n(Cc3ccccc3Cl)c2c1 | -3% (active)
14 | Cc1ccc2nc(/C(C#N)=C/c3ccc(-c4ccc(F)cc4F)o3)[nH]c2c1 | 11% (active)
15 | COc1ccc(-c2nc3n(n2)C(c2ccc(OC)cc2)C(C(=O)Nc2cccnc2)=C(C)N3)cc1 (centres undefined) | 89%
16 | O=C(NCCc1ccccc1)c1ccc2c(c1)N(Cc1ccccc1)C(=O)c1ccccc1S2=O (centres undefined) | 70%
17 | Cc1ccc(-n2c(-c3ccco3)nc3c(cnn3-c3ccc(C)cc3)c2=O)cc1 | 81%
18 | CCOc1ccc(-c2cc(C(=O)NCc3ccc(OC)cc3)c3c(-c4ccc(F)cc4)[nH]nc3n2)cc1 | 77%
19 | CC(C(=O)Nc1cccc(C#N)c1)n1nc(-c2ccccc2)c2c(c1=O)CCCC2 (centres undefined) | 20% (active)
20 | COc1ccc(NC(=O)c2cnc(Nc3ccc(C)c(Cl)c3)c3ccccc23)c(OC)c1 | 63%

Row | SMILES | survival
21 | S=c1oc(-c2ccccc2)nn1CNc1ccccc1 | 83%
22 | O=C(NCc1ccco1)C1CCC(N2C(=O)c3ccccc3C2=O)CC1 (centres undefined) | 63%
23 | CCNC(=S)Nc1cc(-c2ccc(Cl)cc2)[nH]n1 | 20% (active)
24 | CCN(CC)C(=O)Cn1cc(C(=O)C(C)C)c2ccccc21 | 87%
25 | COC(=O)c1ccccc1NS(=O)(=O)c1cc2c(cc1C)N(C)CCO2 | 87%
26 | CCOc1ccc(N(C)C(=O)c2oc(=O)c3ccccc3c2-c2ccccc2)cc1 | 55%
27 | Cc1cc(C)cc(OCC(=O)N(Cc2ccco2)Cc2ccccc2Cl)c1 | 73%
28 | COc1ccc(N2C(=O)C(CC(=O)Nc3ccccc3)N(CCC3=CCCCC3)C2=O)cc1 (centres undefined) | 72%
29 | CC(C)COc1ccc(C(=O)Nc2scc(-c3ccc(Br)cc3)c2C(=O)OC(C)C)cc1 | 53%
30 | COc1ccccc1-c1cc(-c2ccc(O)cc2)nc(N)c1C#N | 12% (active)
31 | COc1cc(OC)c(NS(=O)(=O)c2cc3c(cc2C)NC(=O)CO3)cc1Cl | 88%
32 | Cc1cccc(OCC(=O)N(Cc2ccc(C(C)C)cc2)Cc2ccco2)c1C | 49%
33 | Cc1nc(N2CCCC2)c2c(C(=O)N3CCN(c4ccccc4)CC3)c(C)oc2n1 | 81%
34 | CC1=C(C(=O)Nc2ccc(C)cc2C)C(c2ccc([N+](=O)[O-])cc2)n2ncc(C(=O)Nc3ccc(F)cc3)c2N1 (centres undefined) | 101%
35 | O=S(=O)(c1ccc(-c2cnc(C3CC3)o2)cc1)N1CCN(c2cccc(Cl)c2)CC1 | 75%
36 | Cc1occc1C(=O)NN=C1c2ccccc2-c2ccccc21 | 69%
37 | COc1ccc(/C=C(\C#N)c2nc(-c3cc4ccccc4oc3=O)cs2)cc1OC | 65%
38 | COc1ccc(CCNC(=O)CN2C(=O)COc3ccc(C)cc32)cc1OC | 45% (active)
39 | O=C(N/N=C/c1ccccc1)C(O)c1ccccc1 (centres undefined) | 95%
40 | CC(C)N(Cc1nc(-c2ccc(Cl)cc2)no1)C(=O)c1ccc(C(C)(C)C)cc1 | -1% (active)

Row | SMILES | survival
41 | Cc1cccc(N2CCN(c3ncnc4c3nc3n4CCCCC3)CC2C)c1 (centres undefined) | 101%
42 | O=C(COc1ccccc1Cl)Nc1cc(-c2ccccc2F)nn1-c1ccccc1 | 91%
43 | Cc1cnn(Cc2ccccc2)c1N | 98%
44 | COc1ccc(OC)c(S(=O)(=O)NCCc2csc3nc(-c4ccccc4)nn23)c1 | -1% (active)
45 | CCN(Cc1ccccc1)C(=O)CN1C(=O)COc2ccc(S(=O)(=O)N3CCCCCC3)cc21 | 95%
46 | COc1ccc(C(CC(=O)Nc2ccc(F)c(Cl)c2)N2Cc3ccccc3C2=O)cc1OC (centres undefined) | 75%
47 | Cc1ccc2c(c1)N(C(=O)Nc1cccc3c1CCCC3)CC(C)O2 (centres undefined) | 56%
48 | CCCSCCCNC(=O)CN1C(=O)CCn2nc(-c3cn(C)c4ccccc34)cc21 | 77%
49 | CCOC(=O)c1cnc2c(C)cc(C)cc2c1NCCc1ccc(OC)c(OC)c1 | 66%
50 | Cc1ccc(CNC(=O)CN(c2ccc(Cl)cc2Cl)S(=O)(=O)c2ccccc2)cc1 | 47%
51 | Cc1nn(-c2ccccc2)c2sc(C(=O)Nc3cccc(Cl)c3)cc12 | 2% (active)
52 | CC(C)NC(=O)CCSc1ccc(Cl)cc1 | 93%
53 | COc1ccc(Nc2cc(C(=O)NCc3ccccc3OC)c3ccccc3n2)cc1 | -5% (active)
54 | Cc1ccc(C)c(NC(=O)c2cc(S(=O)(=O)NCCC3=CCCCC3)ccc2F)c1 | 52% (active)
55 | Cc1nc(-c2ccccc2)sc1-c1ccc(SCC(=O)NCc2ccc(Cl)cc2)nn1 | 52%
56 | O=S(=O)(c1ccc(-c2cc(C(F)(F)F)on2)s1)N1CCN(c2ccccc2)CC1 | 75%
57 | CCOC(=O)C1CCC(CN(Cc2ccc(OC)cc2)S(=O)(=O)c2ccc(F)c(C(=O)Nc3cc(Cl)ccc3OC)c2)CC1 (centres undefined) | 83%
58 | Cc1cccc(C)c1Nc1c(-c2cccs2)nc2ncccn12 | 76%
59 | Cc1ccc(C(=O)N2CC(=O)NC(=O)C2)cc1 | 83%
